ChEMBL document CHEMBL2218924, “A broad activity screen in support of a chemogenomic map for kinase signalling research and drug discovery” (Biochem J, 2013)

target: Serine/threonine-protein kinase pim-2 (Homo sapiens) (UniProt Q9P1W9); settings: at 10 µM
Sequence (Q9P1W9 whole entry, looked up): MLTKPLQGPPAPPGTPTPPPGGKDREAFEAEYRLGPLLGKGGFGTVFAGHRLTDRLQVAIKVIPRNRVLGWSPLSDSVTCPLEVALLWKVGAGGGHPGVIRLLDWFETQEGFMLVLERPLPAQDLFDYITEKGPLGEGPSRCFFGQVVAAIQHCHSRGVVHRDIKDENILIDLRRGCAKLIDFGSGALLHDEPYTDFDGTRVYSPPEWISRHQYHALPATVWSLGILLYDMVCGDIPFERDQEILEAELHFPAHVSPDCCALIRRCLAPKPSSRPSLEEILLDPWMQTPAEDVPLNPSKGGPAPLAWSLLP

Compared with `O=C1Cc2c([nH]c3ccc([N+](=O)[O-])cc23)-c2ccccc2N1`, `O=C1NC(=O)C(c2c[nH]c3ccccc23)=C1c1c[nH]c2ccccc12` is lower in residual activity: 117% for the first, 8% for the second.

Going from `O=c1c(-c2ccc(F)cc2)c(-c2ccncc2)[nH]n1-c1ccc(Cl)cc1` to `O=C(Nc1ccc(Cl)cc1)c1ccccc1NCc1ccncc1`, the residual activity rises from 100% to 124%.

First: O=S(=O)(NCCNC/C=C/c1ccc(Br)cc1)c1cccc2cnccc12
Second: N#C/C(=C1/Nc2ccccc2S1)c1ccnc(NCCc2cccnc2)n1
The residual activity of the first is higher: 132% for the first, 3% for the second.

Going from `Nc1n[nH]c2nc3ccccc3nc12` to `O=C1C(Cl)=C(N2C(=O)CCC2=O)C(=O)c2ccccc21`, the residual activity rises from 93% to 99%.

First: c1ccc(-c2cnc(Nc3ccc(OCCN4CCCC4)cc3)s2)cc1
Second: O=C(Nc1nc2ccccc2n1CCN1CCOCC1)c1cccc([N+](=O)[O-])c1
The residual activity of the first is higher: 105% for the first, 78% for the second.

Going from `COc1ccc(COc2ccc(Cc3cnc(N)nc3N)cc2OC)cc1` to `COc1cc2nccc(Oc3ccc(NC(=O)Nc4cc(C)on4)c(Cl)c3)c2cc1OC`, the residual activity falls from 115% to 103%.

Compared with `O=C1NC(=O)C(c2cn(CCCn3ccnc3)c3ccccc23)=C1Nc1ccccc1`, `COc1ccc2c(c1)c(C1=C(c3c[nH]c4ccccc34)C(=O)NC1=O)cn2CCCN(C)C` is lower in residual activity: 54% for the first, 9% for the second.

First: O=C(NC(NC(=S)Nc1ccc(F)c([N+](=O)[O-])c1)C(Cl)(Cl)Cl)C(c1ccccc1)c1ccccc1 (stereo not drawn)
Second: CC(C)N(CCC(=O)c1ccc2ccccc2c1)Cc1ccccc1
The residual activity of the first is lower: 70% for the first, 127% for the second.

First: CC(C)c1nn(-c2c(Cl)cccc2Cl)c2nc(Cc3ccc(OCCO)cc3)[nH]c(=O)c12
Second: O=C(c1cc2cc(O)ccc2[nH]1)c1cc2cc(O)ccc2[nH]1
The residual activity of the first is higher: 103% for the first, 64% for the second.

target: Serine/threonine-protein kinase pim-3 (Homo sapiens) (UniProt Q86V86); settings: at 1 µM

Going from `Nc1n[nH]c2nc3ccccc3nc12` to `Cc1cc(C)c(/C=C2\C(=O)Nc3ccccc32)[nH]1`, the residual activity rises from 95% to 100%.

Compared with `Oc1cccc(-c2nc(N3CCOCC3)c3oc4ncccc4c3n2)c1`, `N#Cc1c(NC(=O)c2cccc3ccccc23)sc2c1CCCC2` is lower in residual activity: 98% for the first, 88% for the second.

Compared with `CCN1/C(=C/C(C)=O)Sc2ccc(OC)cc21`, `COc1ccc2c(c1)c(C1=C(c3c[nH]c4ccccc34)C(=O)NC1=O)cn2CCCN(C)C` is higher in residual activity: 51% for the first, 57% for the second.

First: O=C1C(Cl)=C(N2C(=O)CCC2=O)C(=O)c2ccccc21
Second: CC(C)c1nn(-c2c(Cl)cccc2Cl)c2nc(Cc3ccc(OCCO)cc3)[nH]c(=O)c12
The residual activity of the first is lower: 84% for the first, 93% for the second.

First: COc1cc2nccc(Oc3ccc(NC(=O)Nc4cc(C)on4)c(Cl)c3)c2cc1OC
Second: N#C/C(=C1/Nc2ccccc2S1)c1ccnc(NCCc2cccnc2)n1
The residual activity of the first is higher: 107% for the first, 45% for the second.

Work on `Fc1ccc(-c2nc3n(c2-c2ccncc2)CCS3)cc1` yielded a residual activity of 94%.

target: Serine/threonine-protein kinase pim-3 (Homo sapiens) (UniProt Q86V86); settings: at 10 µM

Going from `Nc1n[nH]c2nc3ccccc3nc12` to `Cc1cc(C)c(/C=C2\C(=O)Nc3ccccc32)[nH]1`, the residual activity rises from 86% to 101%.

Going from `Oc1cccc(-c2nc(N3CCOCC3)c3oc4ncccc4c3n2)c1` to `N#Cc1c(NC(=O)c2cccc3ccccc23)sc2c1CCCC2`, the residual activity falls from 98% to 85%.

First: CCN1/C(=C/C(C)=O)Sc2ccc(OC)cc21
Second: COc1ccc2c(c1)c(C1=C(c3c[nH]c4ccccc34)C(=O)NC1=O)cn2CCCN(C)C
The residual activity of the first is lower: 11% for the first, 17% for the second.

Compared with `O=C1C(Cl)=C(N2C(=O)CCC2=O)C(=O)c2ccccc21`, `O=C1NC(=O)C(c2c[nH]c3ccccc23)=C1c1c[nH]c2ccccc12` is lower in residual activity: 84% for the first, 73% for the second.

First: CC(C)c1nn(-c2c(Cl)cccc2Cl)c2nc(Cc3ccc(OCCO)cc3)[nH]c(=O)c12
Second: COc1cc2nccc(Oc3ccc(NC(=O)Nc4cc(C)on4)c(Cl)c3)c2cc1OC
The residual activity of the first is lower: 92% for the first, 105% for the second.

First: N#C/C(=C1/Nc2ccccc2S1)c1ccnc(NCCc2cccnc2)n1
Second: Fc1ccc(-c2nc3n(c2-c2ccncc2)CCS3)cc1
The residual activity of the first is lower: 9% for the first, 98% for the second.

target: Serine/threonine-protein kinase PLK1 (Homo sapiens) (UniProt P53350); settings: at 1 µM
Sequence (P53350 whole entry): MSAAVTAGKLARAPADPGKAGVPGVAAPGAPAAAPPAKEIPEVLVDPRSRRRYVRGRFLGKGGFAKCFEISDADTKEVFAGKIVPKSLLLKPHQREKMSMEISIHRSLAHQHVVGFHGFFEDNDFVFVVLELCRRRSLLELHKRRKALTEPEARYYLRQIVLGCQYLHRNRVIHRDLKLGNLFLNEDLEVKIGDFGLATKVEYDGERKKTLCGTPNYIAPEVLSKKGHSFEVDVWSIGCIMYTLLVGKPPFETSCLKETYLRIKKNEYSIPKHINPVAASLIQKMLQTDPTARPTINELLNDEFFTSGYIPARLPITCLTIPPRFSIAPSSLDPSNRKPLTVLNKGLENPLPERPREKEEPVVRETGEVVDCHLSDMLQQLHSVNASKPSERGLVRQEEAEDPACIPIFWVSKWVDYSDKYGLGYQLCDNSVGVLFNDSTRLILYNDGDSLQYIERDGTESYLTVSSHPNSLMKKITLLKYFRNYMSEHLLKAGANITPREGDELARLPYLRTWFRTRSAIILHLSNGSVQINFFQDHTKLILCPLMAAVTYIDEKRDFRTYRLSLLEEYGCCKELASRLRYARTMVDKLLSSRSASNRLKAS

Going from `O=c1cc(N2CCOCC2)oc2c(-c3ccccc3)cccc12` to `O=C1Cc2c([nH]c3ccc([N+](=O)[O-])cc23)-c2ccccc2N1`, the residual activity rises from 61% to 105%.

First: O=c1c(-c2ccc(F)cc2)c(-c2ccncc2)[nH]n1-c1ccc(Cl)cc1
Second: Fc1ccc(-c2nc3n(c2-c2ccncc2)CCS3)cc1
The residual activity of the first is lower: 77% for the first, 91% for the second.

Compared with `Nc1n[nH]c2nc3ccccc3nc12`, `CCCCc1c(-c2ccc(O)cc2)[nH]c2nccnc12` is lower in residual activity: 91% for the first, 82% for the second.

Compared with `COc1ccc(COc2ccc(Cc3cnc(N)nc3N)cc2OC)cc1`, `COc1ccc(-c2cnc3c(-c4ccsc4)cnn3c2)cc1` is higher in residual activity: 80% for the first, 95% for the second.

Compared with `N#C/C(=C\c1ccc(O)c(O)c1)C(=O)NCc1ccccc1`, `N#Cc1c(NC(=O)c2cccc3ccccc23)sc2c1CCCC2` is higher in residual activity: 86% for the first, 94% for the second.

Going from `COc1cc2c(cc1OC)-c1n[nH]c(Nc3cccc(F)c3)c1C2` to `O=C1NC(=O)C(c2cn(CCCn3ccnc3)c3ccccc23)=C1Nc1ccccc1`, the residual activity rises from 65% to 76%.

Compared with `O=C(NC(NC(=S)Nc1ccc(F)c([N+](=O)[O-])c1)C(Cl)(Cl)Cl)C(c1ccccc1)c1ccccc1` (stereo not drawn), `CC(C)N(CCC(=O)c1ccc2ccccc2c1)Cc1ccccc1` is lower in residual activity: 102% for the first, 69% for the second.

First: O=C1C(Cl)=C(N2C(=O)CCC2=O)C(=O)c2ccccc21
Second: CC(C)c1nn(-c2c(Cl)cccc2Cl)c2nc(Cc3ccc(OCCO)cc3)[nH]c(=O)c12
The residual activity of the first is lower: 74% for the first, 83% for the second.

`N#C/C(=C1/Nc2ccccc2S1)c1ccnc(NCCc2cccnc2)n1` showed a residual activity of 83%.
